# PubChem BioAssay AID504329 (Southern Research Specialized Biocontainment Screening …, 2011)
# The campaign covered roughly 340,000 compounds. About 1,000 (0.29%) were called active. A selection follows. Measured potencies and affinities stand elsewhere. Values without a mark were called inactive. No stated cut-off is given here; in the data, inconclusive means inhibition above about 27% without an active follow-up result; inactive means below that.
# Assay: H1N1 influenza NS1A inhibitors, functional cell based assay (AID 504329)
# Details: percent inhibition, at 12.5 µM, hits give high values
row,Structure (SMILES),inhibition [%]
1,O=C(c1ccc([N+](=O)[O-])cc1)N(c1ccccn1)c1ccccn1,2.4
2,Cc1ccc(NC(=O)c2cccc(NC(=O)/C=C/c3ccco3)c2)cc1C,-4.7
3,Cc1cccc(-c2ccc3ncnc(NCc4cccs4)c3c2)c1,-11
4,O=C(O)c1cc2ccccc2n1-c1ccccc1,16.9
5,CN(C)N=C1c2cc(S(=O)(=O)N3CCOCC3)ccc2-c2ccc(S(=O)(=O)N3CCOCC3)cc21,19.5
6,O=C(CCN1C(=O)/C(=C/c2ccccc2Cl)SC1=S)Nc1cccnc1,-1.44
7,O=C(CCN1C(=O)c2ccccc2S1(=O)=O)N1CCN(c2ccccc2F)CC1,-1.99
8,Cc1ccccc1C(=O)NNC(=S)NC(=O)c1cccnc1,2.35
9,O=C(NC(=S)NNC(=O)c1ccccc1O)c1ccc([N+](=O)[O-])cc1,1.41
10,Cc1ccccc1C(=O)NNC(=S)NC(=O)c1ccccc1,-4.23
11,O=C(NNC(=S)NC(=O)c1ccccc1)c1cccc([N+](=O)[O-])c1,-20.7
12,Cc1ccc(C(=O)NC(=S)NNC(=O)c2ccccc2O)cc1,34.2
13,O=C(NNC(=S)NC(=O)c1ccccc1)c1cccnc1,4.4
14,Cc1ccc(-n2c(CNc3ccc(F)cc3)nnc2SCC(N)=O)cc1,6.65
15,Cc1cccc(NS(=O)(=O)c2cccc(C(=O)N3CCN(C/C=C/c4ccccc4)CC3)c2)c1,-7.79
16,CCN(c1ccccc1)S(=O)(=O)c1ccc2c(c1)CCCN2C(C)=O,5.4
17,CC(=O)CCCC(NS(=O)(=O)CCC(Cl)(Cl)Cl)c1ccccc1 (stereo not drawn),1.88
18,Oc1ccccc1C=NCCCCCCN=Cc1ccccc1O,-8.96
19,Oc1ccccc1C=NCCN=Cc1ccccc1O,18.6
20,COc1cccc(CN(C)C(=O)c2ccc(OCC(=O)N3CCOCC3)c(OC)c2)c1,-6.73
21,COc1ccccc1OCc1nc2ccccc2[nH]1,1.78
22,CCOC(=O)c1nc(Nc2ccc(Nc3ccccc3)cc2)c2ccccc2n1,10.9
23,CCOC(=O)c1nc(Nc2ccc(N3CCOCC3)cc2)c2ccccc2n1,-12.1
24,CCCCCC(=O)Nc1ccc(S(=O)(=O)Nc2nccc(C)n2)cc1,-0.66
25,Cc1ccc2nc(C)cc(N3CCOCC3)c2c1,-16.8

row,Structure (SMILES),inhibition [%]
1,Cc1csc(NC(=O)CSc2nnc(NC(=O)C3CC(=O)N(c4ccccc4)C3)s2)n1 (stereo not drawn),-4.67
2,COc1ccc(C)cc1NC(=O)CSc1ccc(-c2cccnc2)nn1,-8.69
3,Cc1ccccc1NC(=O)CSc1ccc(-c2ccccn2)nn1,12.1
4,Cc1ccc(NC(=O)CSc2ccc(-c3ccccn3)nn2)c(C)c1,3.42
5,O=C(CSc1ccc(-c2ccccn2)nn1)Nc1nccs1,4.83
6,O=C(CSc1ccc2nnc(-c3ccncc3)n2n1)Nc1nccs1,-1.97
7,COc1ccc(NC(=O)CSc2ccc(-c3ccccn3)nn2)cc1OC,1.4
8,Cc1csc(NC(=O)CSc2ccc(-c3ccccc3)nn2)n1,-3.27
9,Cc1nnc(NC(=O)CSc2ccc3nnc(-c4ccccn4)n3n2)s1,15.4
10,COc1cccc(N2CCN(C(=S)Nc3ccccc3)CC2)c1,4.19
11,COc1ccc(CCNC(=O)COC(=O)c2ccc(C)s2)cc1,-10
12,COc1ccc(C(CNC(=O)C2CC(=O)N(Cc3ccc(C)cc3)C2)N(C)C)cc1 (stereo not drawn),-3.01
13,O=C(NCCc1ccc(F)cc1)C1CCCCC1,2.71
14,CCOC(=O)C1CCCN(C(=O)COc2ccc(N(C)S(=O)(=O)c3ccc(F)cc3)cc2)C1 (stereo not drawn),-23.6
15,Cc1nnc(SCC(=O)Nc2ccc(Cl)cn2)n1Cc1ccccc1,1.7
16,CCOC(=O)Nc1n[nH]c(NC(=O)OCC)c1[N+](=O)[O-],8.99
17,CO/N=C/C=C1/N(C)c2ccccc2C1(C)C,11.6
18,CN1/C(=C\C=Nc2ccc3ccccc3c2)C(C)(C)c2ccccc21,2.41
19,CN1/C(=C\C=N\O)C(C)(C)c2ccccc21,-7.5
20,CN1/C(=C\C=Nc2ccccc2)C(C)(C)c2ccccc21,-3.07
21,Cc1ccc(-c2nc(CNC(=O)c3cc(C)on3)cs2)cc1,-7.61
22,O=C(N/N=C/c1ccccc1)C1CCCN1C(=O)c1cc([N+](=O)[O-])cc([N+](=O)[O-])c1 (stereo not drawn),-6.49
23,CNS(=O)(=O)c1cccc(C(=O)OCc2cc(=O)n3cc(Br)ccc3n2)c1,1.47
24,CCCCCSc1cc(OC)c(CCN(C)C)cc1OC,10.3
25,CCCCCSc1cc(OC)c(CCN)cc1OC,15.3

row,Structure (SMILES),inhibition [%]
1,NC(=O)NCc1cccs1,-4.81
2,O=C(O)COCc1nc2ccccc2[nH]1,-15.3
3,CC(C)N(Cc1nc2ccccc2[nH]1)C(C)C,-21.7
4,CCn1c(SCC(=O)Nc2nccs2)nnc1-c1cccnc1,-5.86
5,COc1cc(NC(=O)c2cc([N+](=O)[O-])ccc2NC(=O)CNCc2ccccn2)cc(OC)c1,-1.96
6,O=C(CN1CCN(c2ccccn2)CC1)Nc1ccc([N+](=O)[O-])cc1C(=O)Nc1ccccc1F,12
7,COc1ccc(NC(=O)c2cc([N+](=O)[O-])ccc2NC(=O)CNC2CCCCC2C)c(OC)c1 (stereo not drawn),-6.01
8,O=C(CNC1CCCCC1)Nc1ccc([N+](=O)[O-])cc1C(=O)Nc1ccccc1F,-6.89
9,CCn1c(=O)c([N+](=O)[O-])c(NC2CCS(=O)(=O)C2)c2ccccc21 (stereo not drawn),-2.22
10,CC(C)C(c1nnnn1C(C)(C)C)N1CCC(Cc2ccccc2)CC1 (stereo not drawn),-3.35
11,CCCN(CCC)Cc1c(C(=O)N/N=C/C(C)=C\c2ccccc2)nnn1-c1nonc1N,6.9
12,COc1cc(/C=C(\NC(=O)c2ccccc2)C(=O)NC(C(=O)O)c2ccccc2)cc(OC)c1OC (stereo not drawn),2.4
13,Cc1ccccc1NCc1ccc(O)c2ncccc12,11.8
14,Cc1cccc(NCc2ccc(O)c3ncccc23)c1,-1.23
15,c1ccc2c(-c3nn[nH]n3)cccc2c1,-2.59
16,Cc1ccc(NCc2ccc(O)c3ncccc23)cc1,-2.47
17,CC(C)COCc1ccc(O)c2ncccc12,1.04
18,O=[N+]([O-])c1ccc(O)c2cccnc12,-3.9
19,Cc1ccccc1-c1nn[nH]n1,-2.96
20,Cc1ccc([N+](=O)[O-])c2cccnc12,-5.17
21,Cc1ccccc1Nc1nc(-c2cccnc2)nc2ccccc12,-4.04
22,CCOc1ccccc1-n1c(O)c(C=NCCCn2ccnc2)c(=O)[nH]c1=O,3.36
23,CN1CCC(N(C)C(=O)c2ccccc2F)CC1,17.7
24,CN1CC2=Cc3ccccc3OC23Oc2ccccc2C=C3C1,3.84
25,O=C(CCCOc1ccccc1)Nc1cccc(S(=O)(=O)N2CCCCC2)c1,-17.5

row,Structure (SMILES),inhibition [%]
1,CCN1CCN(C(=O)CS(=O)(=O)Cc2nc(-c3cccc(OC)c3)oc2C)CC1,-5.29
2,NC(=O)C1CCN(S(=O)(=O)Cc2ccccc2Cl)CC1,4.51
3,COc1ccc(CNC(=O)c2cc(C)nn2-c2ccccc2)cc1,0.54
4,COC(=O)c1ccc(Cn2nc(-c3ccccc3)ccc2=O)cc1,-6.12
5,O=C1OCC(c2ccccc2)=C1c1ccccc1[N+](=O)[O-],-4.03
6,COCCn1ccc2c(OCC(=O)NCCc3ccccc3)cccc2c1=O,-4.46
7,COCc1ccc(O)c2ncccc12,2.78
8,Oc1ccc(Cl)c2cccnc12,-4.63
9,Oc1ccc(F)c2cccnc12,3.59
10,CCCOCc1ccc(O)c2ncccc12,-7.06
11,Cc1ccsc1C1CC(=O)NC2=C1C(=O)CC(C)(C)C2 (stereo not drawn),-0.46
12,Cc1ccc(CNC(=O)C2CCC(=O)N(CCc3cccc(F)c3)C2)s1 (stereo not drawn),11.3
13,O=C(Nc1c2c(nn1-c1cccc(Cl)c1)CS(=O)(=O)C2)c1ccc2c(c1)OCO2,0.57
14,Cc1nn(-c2ccc(F)cc2)c(Cl)c1/C=N/NC(=O)c1ccc(O)cc1,9.96
15,Cc1nn(-c2ccccc2)c(C)c1/C=N/NC(=O)c1cc(O)cc(O)c1,-10.7
16,Cc1nn(-c2ccccc2)c(C)c1/C=N/NC(=O)c1ccccc1O,6.87
17,Cc1nn(-c2ccccc2)c(N2CCCC2)c1/C=N/NC(=O)c1cc2ccccc2cc1O,2.95
18,Cc1ccc(-c2cc(C(=O)N/N=C/c3c(C)nn(-c4ccccc4)c3C)[nH]n2)cc1,11.2
19,Cc1nn(-c2ccccc2)c(C)c1/C=N/NC(=O)c1cc(-c2ccccc2)n[nH]1,-0.6
20,COc1ccc(-c2nc(CS(=O)CC(=O)N3CCN(C)CC3)c(C)o2)cc1OC (stereo not drawn),-3.22
21,COc1ccc(CCCc2nnc(SCC(=O)Nc3cc(C)c(C)cc3Br)o2)cc1,-5.67
22,O=C(CS(=O)(=O)Cc1ccccc1)N1CCN(C(=O)c2ccco2)CC1,-6.89
23,Cc1ccc(S(=O)(=O)N/N=C(\c2ccccc2)c2cccnc2)cc1,-2.16
